# Results taken from the supplement of paper PMC8728848.
# This is one part of a sample in which the strongest signals are shown more often than they occur.
# B1: AT1G80310(18) (Arabidopsis thaliana), Q0WP36 (protein)
# chain: METTTTPLLPGDRSRCGWLRRRLRLKNPLSSELSGAVGDLGTFIPIVLTLTLVSNLDLSTTLIFTGFYNIATGLLFDIPMPVQPMKSIAAVAVSESPHLTPSQIAAAGASTAATLLLLGATGAMSFLYNIIPLPVVRGVQLSQGLQFAFTAIKYVRFNYDTATLKPSSSPRIWLGLDGLILALAALLFIILSTGSGNDREAEDGDLAETSSNESQSRRRRLRLLSSIPSALIVFALGLVLCFIRDPSIFKDLKFGPSKFHILRISWDDWKIGFLRAAIPQIPLSVLNSVIAVCKLSNDLFDKELSATTVSISVGVMNLIGCWFGAMPVCHGAGGLAGQYRFGARSGLSVIFLGIGKLIVGLVFGNSFVRILSQFPIGILGVLLLFAGIELAMASKDMNSKEDSFIMLVCAAVSMTGSSAALGFGCGVVLYLLLKLRTLDCSSVTLFSRSSDESQVDSEAAPRDV
# Legend:
# Experiment in all cases: glycan array binding signal (z-score within array); higher = stronger binding
# Settings in all cases: glycan notation: IUPAC condensed, linker removed
# [1] = target: Gal(b1-4)GlcNAc(b1-3)Gal(b1-4)GlcNAc(b1-6)[Gal(b1-3)]GalNAc
# Procedure, shortened: (§1)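 Glycan array data came from 3228 arrays in the Consortium for Functional Glycomics database, and only arrays with an available protein sequence were kept. Glycan names were put into IUPAC-condensed notation, and columns mapping to the same glycan were averaged. The binding signal is a within-array Z-score, averaged across arrays of one protein sequence run at different concentrations or buffers and across linkers. A negative Z-score can be read as non-binding.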
# [2] = target: Gal3S(b1-4)[Fuc(a1-3)]GlcNAc6S
# Procedure, shortened: as §1
# Gal3S6S(b1-4)GlcNAc6S = target: Gal3S6S(b1-4)GlcNAc6S
# Procedure, shortened: as §1
# Gal6P(b1-4)GlcNAc = target: Gal6P(b1-4)GlcNAc
# Procedure, shortened: as §1
# GalNAc(b1-4)GlcNAc = target: GalNAc(b1-4)GlcNAc
# Procedure, shortened: as §1
# GalNAc4S6S(b1-4)GlcNAc = target: GalNAc4S6S(b1-4)GlcNAc
# Procedure, shortened: as §1
# GalNAc6S(b1-4)GlcNAc = target: GalNAc6S(b1-4)GlcNAc
# Procedure, shortened: as §1
# Glc(b1-4)Glc = target: Glc(b1-4)Glc
# Procedure, shortened: as §1
# [3] = target: GlcNAc(a1-4)Gal(b1-4)GlcNAc
# Procedure, shortened: as §1
# [4] = target: GlcNAc(a1-4)Gal(b1-4)GlcNAc(b1-3)Gal(b1-4)GlcNAc(b1-3)Gal(b1-4)GlcNAc
# Procedure, shortened: as §1
# [5] = target: GlcNAc(b1-3)Gal(b1-4)GlcNAc(b1-3)Gal(b1-4)GlcNAc
# Procedure, shortened: as §1
# [6] = target: GlcNAc(b1-3)Gal(b1-4)GlcNAc(b1-3)Gal(b1-4)GlcNAc(b1-2)Man(a1-3)[GlcNAc(b1-3)Gal(b1-4)GlcNAc(b1-3)Gal(b1-4)GlcNAc(b1-2)Man(a1-6)]Man(b1-4)GlcNAc(b1-4)[Fuc(a1-6)]GlcNAc
# Procedure, shortened: as §1
# [7] = target: GlcNAc(b1-6)Gal(b1-4)GlcNAc
# Procedure, shortened: as §1
# [8] = target: GlcNAc6S(b1-3)Gal(b1-4)GlcNAc
# Procedure, shortened: as §1
# [9] = target: Man(a1-2)Man(a1-3)[Man(a1-2)Man(a1-6)]Man
# Procedure, shortened: as §1
# [10] = target: Man(a1-2)Man(a1-6)[Man(a1-3)]Man(a1-6)[Man(a1-2)Man(a1-2)Man(a1-3)]Man
# Procedure, shortened: as §1
# [11] = target: Man(a1-3)[Man(a1-6)]Man(b1-4)GlcNAc(b1-4)[Fuc(a1-6)]GlcNAc
# Procedure, shortened: as §1
# [12] = target: Neu5Ac(a2-3)Gal(b1-3)GalNAc
# Procedure, shortened: as §1
# [13] = target: Neu5Ac(a2-3)Gal(b1-3)GalNAc(b1-4)[Neu5Ac(a2-3)]Gal(b1-4)Glc
# Procedure, shortened: as §1
# [14] = target: Neu5Ac(a2-3)Gal(b1-3)GalNAc(b1-4)[Neu5Ac(a2-8)Neu5Ac(a2-3)]Gal(b1-4)Glc
# Procedure, shortened: as §1
# [15] = target: Neu5Ac(a2-3)Gal(b1-4)GlcNAc(b1-2)Man(a1-3)[Neu5Ac(a2-3)Gal(b1-4)GlcNAc(b1-2)Man(a1-6)]Man(b1-4)GlcNAc(b1-4)[Fuc(a1-6)]GlcNAc
# Procedure, shortened: as §1
# [16] = target: Neu5Ac(a2-3)Gal(b1-4)GlcNAc(b1-3)Gal(b1-4)GlcNAc
# Procedure, shortened: as §1
# [17] = target: Neu5Ac(a2-6)Gal(b1-4)GlcNAc(b1-2)Man
# Procedure, shortened: as §1
# [18] = target: Neu5Ac(a2-6)Gal(b1-4)GlcNAc(b1-2)Man(a1-6)[Man(a1-3)]Man(b1-4)GlcNAc(b1-4)GlcNAc
# Procedure, shortened: as §1
# [19] = target: Neu5Ac(a2-6)Gal(b1-4)GlcNAc(b1-3)Gal(b1-3)GlcNAc
# Procedure, shortened: as §1
# [20] = target: Neu5Ac(a2-6)GalNAc(b1-4)GlcNAc6S
# Procedure, shortened: as §1
# [21] = target: Neu5Ac(a2-8)Neu5Ac(a2-3)Gal(b1-3)GalNAc(b1-4)[Neu5Ac(a2-3)]Gal(b1-4)Glc
# Procedure, shortened: as §1
# [22] = target: Neu5Ac(a2-8)Neu5Ac(a2-8)Neu5Ac(a2-8)Neu5Ac(a2-3)[GalNAc(b1-4)]Gal(b1-4)Glc
# Procedure, shortened: as §1
# [23] = target: Neu5Ac9Ac(a2-3)Gal(b1-3)GlcNAc
# Procedure, shortened: as §1
# Neu5Gc(a2-6)GalNAc = target: Neu5Gc(a2-6)GalNAc
# Procedure, shortened: as §1
binder,measurement,setting,value
B1,glycan array binding signal (z-score),[1],-0.516
same,glycan array binding signal (z-score),[2],-0.286
same,glycan array binding signal (z-score),Gal3S6S(b1-4)GlcNAc6S,0.953
same,glycan array binding signal (z-score),Gal6P(b1-4)GlcNAc,0.119
same,glycan array binding signal (z-score),GalNAc(b1-4)GlcNAc,3.09
same,glycan array binding signal (z-score),GalNAc4S6S(b1-4)GlcNAc,3.56
same,glycan array binding signal (z-score),GalNAc6S(b1-4)GlcNAc,2.89
same,glycan array binding signal (z-score),Glc(b1-4)Glc,1.3
same,glycan array binding signal (z-score),[3],-0.622
same,glycan array binding signal (z-score),[4],0.229
same,glycan array binding signal (z-score),[5],-0.512
same,glycan array binding signal (z-score),[6],1.31
same,glycan array binding signal (z-score),[7],-0.608
same,glycan array binding signal (z-score),[8],0.436
same,glycan array binding signal (z-score),[9],-0.796
same,glycan array binding signal (z-score),[10],-0.243
same,glycan array binding signal (z-score),[11],-0.517
same,glycan array binding signal (z-score),[12],0.654
same,glycan array binding signal (z-score),[13],-0.383
same,glycan array binding signal (z-score),[14],4.16
same,glycan array binding signal (z-score),[15],-0.895
same,glycan array binding signal (z-score),[16],-0.967
same,glycan array binding signal (z-score),[17],-0.534
same,glycan array binding signal (z-score),[18],-0.892
same,glycan array binding signal (z-score),[19],-0.646
same,glycan array binding signal (z-score),[20],-0.543
same,glycan array binding signal (z-score),[21],-0.86
same,glycan array binding signal (z-score),[22],-0.09
same,glycan array binding signal (z-score),[23],-0.052
same,glycan array binding signal (z-score),Neu5Gc(a2-6)GalNAc,0.551
